Measured values reported in PubChem BioAssay (NCATS).
Where “and” joins values, the source holds several entries; their conditions need not be identical. Equal entries are not always repeated. Records with an inconclusive call do not appear. Calls of active or inactive are those of the source. The call rests on the fitted dose curve; in most records, active means well fitted curve in the direction sought with a large enough effect; inconclusive means small, poorly fitted or top-dose-only effect, or another doubt; inactive means no such curve, though single readings can be large; an effect the other way counts as inactive or inconclusive.

How the values were obtained:
[1] = biological target: Cellular tumor antigen p53 (Homo sapiens) (UniProt P04637); test: Primary qHTS for small molecule compounds that upregulate eGFP-tagged delta133p53alpha (in N-terminal) cells. (AID 2060322); conditions: NCI-H358 eGFP-delta133p53alpha fluorescence, 24 h; activation: hits give high values; further: nearly all actives have a fitted effect of over 75% in size; further: potency means the concentration at half of the fitted maximal effect;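 on activation: cells pre-induced with doxycycline then dosed without doxycycline; series mostly up to about 56 µM; 0% = DMSO vehicle and 100% = reference activator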
In short: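 NCI-H358 cells pre-induced 24 h with 10 ng/ml doxycycline for eGFP-delta133p53alpha, plated dox-free and exposed 24 h at 37C to titrated compounds. Fixed, Hoechst-stained; gated GFP peak intensity by laser scanning cytometry, normalized to DMSO (0%) and 57.5 uM 5-azacytidine (100%).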

[2] = biological target: Aldehyde dehydrogenase, mitochondrial (Homo sapiens) (UniProt P05091); test: qHTS for Inhibitors of the Aldehyde Dehydrogenase Family (ALDH2) Primary screen (AID 2061308);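 further: plate controls were vehicle for no effect and reference inhibitor for full effect; nearly all actives have a fitted effect of over 55% in size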
[3] = biological target: Retinaldehyde dehydrogenase 3 (Homo sapiens) (UniProt P47895); test: qHTS for Inhibitors of the Aldehyde Dehydrogenase Family (ALDH1A3) Primary screen (AID 2061315); further: potency means the concentration at half of the fitted maximal effect
[4] = BET inhibitor-based combinations targeting novel dependencies in MECOM-rearranged (r) AML: SET-2 cell line (AID 2202231); conditions: SET-2 AML cells viability, CellTiter-Glo luminescence, 48 h; viability: hits give low values, concentration not given here; further: nearly all actives have a fitted effect of over 35% in size; further: potency means the concentration at half of the fitted maximal effect;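 on viability: plate controls were DMSO treated cells for no effect and wells without cells for full effect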
In short: (§1)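 Here, 11-point titrations of each agent were applied to 500 seeded cells and incubated 48 hr; CellTiter-Glo signal, scaled against DMSO and empty wells, was integrated as AUC, then Z-scored within the individual line.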

[5] = BET inhibitor-based combinations targeting novel dependencies in MECOM-rearranged (r) AML: OCI-AML3 cell line (AID 2202232); conditions: Potency: OCI-AML3 viability; further: nearly all actives have a fitted effect of over 35% in size; further: potency means the concentration at half of the fitted maximal effect
In short: as §1

[6] = BET inhibitor-based combinations targeting novel dependencies in MECOM-rearranged (r) AML: MV-4-11 cell line (AID 2202233); further: nearly all actives have a fitted effect of over 45% in size; further: potency means the concentration at half of the fitted maximal effect
In short: (§2)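 Normalized to DMSO and empty-well controls, the luminescence data from CellTiter-Glo after 48 hr drug exposure were fitted across 11 concentrations. Reported metrics are area under the dose-response curve and its Z-transformed form.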

[7] = BET inhibitor-based combinations targeting novel dependencies in MECOM-rearranged (r) AML: HNT-34 cell line (AID 2202234); further: nearly all actives have a fitted effect of over 35% in size; further: potency means the concentration at half of the fitted maximal effect
In short: as §2

[8] = BET inhibitor-based combinations targeting novel dependencies in MECOM-rearranged (r) AML: UCSD-AML1 cell line (AID 2202235); further: nearly all actives have a fitted effect of over 40% in size; further: potency means the concentration at half of the fitted maximal effect
In short: as §2

[9] = BET inhibitor-based combinations targeting novel dependencies in MECOM-rearranged (r) AML: AML-194 cell line (AID 2202237; further: nearly all actives have a fitted effect of over 40% in size; further: potency means the concentration at half of the fitted maximal effect)
In short: as §1

[10] = BET inhibitor-based combinations targeting novel dependencies in MECOM-rearranged (r) AML: AML-191 cell line (AID 2202236; further: nearly all actives have a fitted effect of over 35% in size; further: potency means the concentration at half of the fitted maximal effect)
In short: as §1

[11] = biological target: Retinaldehyde dehydrogenase 3 (Homo sapiens) (UniProt P47895); test: qHTS for Inhibitors of the Aldehyde Dehydrogenase Family (ALDH1A3) Validation screen (AID 2061312); further: nearly all actives have a fitted effect of over 45% in size; further: potency means the concentration at half of the fitted maximal effect
[12] = biological target: Retinaldehyde dehydrogenase 3 (Homo sapiens) (UniProt P47895); test: qHTS for Inhibitors of the Aldehyde Dehydrogenase Family (ALDH1A3) Confirmatory screens (AID 2061311); further: on the % scale 0 is the no-effect control and ±100 the full control effect; nearly all actives have a fitted effect of over 60% in size
[13] = biological target: Aldehyde dehydrogenase 1A1 (Homo sapiens) (UniProt P00352); test: qHTS for Inhibitors of the Aldehyde Dehydrogenase Family (ALDH1A1) Confirmatory screens (AID 2061316); further: nearly all actives have a fitted effect of over 65% in size

Sequence of Cellular tumor antigen p53 (Homo sapiens) (P04637 whole entry, looked up): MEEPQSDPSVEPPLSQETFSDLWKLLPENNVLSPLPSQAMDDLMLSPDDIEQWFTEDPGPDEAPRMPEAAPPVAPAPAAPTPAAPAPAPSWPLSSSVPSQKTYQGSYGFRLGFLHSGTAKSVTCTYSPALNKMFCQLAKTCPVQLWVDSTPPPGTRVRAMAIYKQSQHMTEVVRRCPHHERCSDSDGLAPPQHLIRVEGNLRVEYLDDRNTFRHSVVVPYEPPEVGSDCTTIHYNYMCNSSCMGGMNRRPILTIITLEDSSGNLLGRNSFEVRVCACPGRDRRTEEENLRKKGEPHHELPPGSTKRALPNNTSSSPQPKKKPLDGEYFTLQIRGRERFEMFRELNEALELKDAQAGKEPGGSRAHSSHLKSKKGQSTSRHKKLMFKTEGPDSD

C/C=C(/C)C(=O)O[C@H]1C(C)=C2[C@H]([C@@H]1OC(=O)CCCCCCC)[C@@](C)(OC(C)=O)C[C@H](OC(=O)CCC)[C@@]1(O)[C@H]2OC(=O)[C@@]1(C)O
inactive: Potency [2] | Potency [3]
active: Potency [1] 33800 nM | Potency [4] 263 nM | Potency [5] 662 nM | Potency [6] 166 nM | Potency [7] 52.5 nM | Potency [8] 132 nM | Potency [9] 2090 nM

O=C(Oc1ccc([N+](=O)[O-])cc1)N1CCC(C(O)(c2ccc3c(c2)OCO3)c2ccc3c(c2)OCO3)CC1
inactive: activation [1] 9.18% and -1.67% | Potency [2] | Potency [3] | viability [4] 104% | Potency [10]

NC(=O)[C@@H](CC1CC1)[C@@H](CCC(F)(F)F)C(=O)N[C@H]1N=C(c2ccccc2)c2cccc(F)c2NC1=O
inactive: activation [1] -1.79% | Potency [2] | Potency [3] | viability [4] 117% | Potency [5] | Potency [8] | Potency [10] | Potency [9]

O=C(NCC1CCOCC1)c1cnc(Nc2ccc(Cl)cc2Cl)nc1C(F)(F)F
active: Potency [6] 14800 nM
inactive: activation [1] -5.35% and 9.55% | Potency [2] | Potency [3] | viability [4] 97.9% | Potency [5] | Potency [7] | Potency [8] | Potency [9]

CN[C@@H]1C[C@H]2O[C@@](C)([C@@H]1OC)n1c3ccccc3c3c4c(c5c6ccccc6n2c5c31)C(=O)NC4
inactive: Potency [2] | Potency [3]
active: Potency [1] 426 nM | Potency [5] 83.3 nM | Potency [8] 66.1 nM | Potency [9] 33.2 nM

CC1(N2CCC(n3c([C@@H]4CCCNC4)nc4ccccc43)CC2)CCCCCCC1
inactive: activation [1] 44.9% and 4.3% | Potency [2] | Potency [3]
active: Potency [5] 16600 nM | Potency [7] 20900 nM | Potency [9] 26300 nM

C=C1[C@@]23C(=O)O[C@H](C)[C@]24O[C@@]2(C(=C)[C@]5(C=CC(=O)OC5(C)C)CC[C@]32C)[C@H](O)[C@@]1(C)OC4=O
inactive: activation [1] 13% | Potency [3]

Clc1ccc(N2C[C@H]3CC[C@@H](C2)N3)nn1
inactive: activation [1] -0.333% | Potency [3]

CN1[C@H]2CC(O)C[C@H]1[C@H]1O[C@H]12 (stereo partly specified)
inactive: activation [1] -21% | viability [4] 118% | Potency [5] | Potency [6] | Potency [7] | Potency [8] | Potency [10] | Potency [9]

CCNC(=O)C[C@@H]1N=C(c2ccc(Cl)cc2)c2cc(OC)ccc2-n2c(C)nnc21
inactive: activation [1] -15.8% and 11.6% | Potency [2] | Potency [3]
active: Potency [4] 2630 nM | Potency [5] 742 nM | Potency [8] 833 nM

Cc1sc2c(c1C)C(c1ccc(Cl)cc1)=N[C@@H](CC(=O)OC(C)(C)C)c1nnc(C)n1-2
inactive: activation [1] -35.4% and 15.6%
active: Potency [4] 590 nM | Potency [5] 263 nM | Potency [6] 209 nM | Potency [7] 662 nM | Potency [8] 742 nM

CNc1ccc2oc(C[C@H]3O[C@@]4(CC[C@H]3C)O[C@H](C(C)C(=O)c3ccc[nH]3)[C@H](C)C[C@H]4C)nc2c1C(=O)O (stereo partly specified)
active: Potency [1] 19000 nM | Potency [11] 14100 nM | Potency [3] 11200 nM

CN(C)[C@@H]1C(=O)C(C(N)=O)=C(O)[C@@]2(O)C(=O)C3=C(O)c4c(O)ccc(Cl)c4[C@@](C)(O)C3C[C@@H]12 (stereo partly specified)
inactive: Potency [12] | Potency [3] | Potency [13]
active: Potency [1] 23900 nM

c1cncc(OC[C@@H]2CCN2)c1
inactive: activation [1] -4.3% | Potency [3]

COc1ccc(N(C(=O)Oc2c(C)cccc2C)c2ccnc(Nc3ccc(N4CCN(C)CC4)cc3)n2)c(OC)c1
inactive: activation [1] -14.2% | Potency [2] | Potency [3] | viability [4] 117% | Potency [8]
active: Potency [10] 2630 nM

FC(F)(F)c1ccc(N2CCNCC2)nc1Cl
inactive: activation [1] -26.3% | Potency [11] | Potency [3]

CC(C)[C@]12O[C@H]1[C@@H]1O[C@]13[C@]1(O[C@H]1C[C@H]1C4=C(CC[C@@]13C)C(=O)OC4)[C@@H]2O
inactive: Potency [2] | Potency [3]
active: Potency [1] 269 nM | Potency [4] 59 nM | Potency [5] 29.5 nM | Potency [6] 37.2 nM | Potency [10] 37.2 nM

O=C(N[C@@H](COc1ccc2[nH]c(=O)[nH]c2c1)c1ccccc1)c1cccn(Cc2ccc(F)c(F)c2)c1=O
active: Potency [1] 30600 nM
inactive: Potency [2] | Potency [3] | viability [4] 94%
